High-throughput results as filed in PubChem BioAssay.
RXFP1 ag: qHTS Assay for Agonists of the Relaxin Receptor RXFP1. HEK293T-RXFP1 cAMP TR-FRET, 30 min; response scale: percent of porcine relaxin response, buffer zero. 370,000 tested, 0.3% active. Potency, µM (doses to about 57.5 µM), inactives show at the top dose activation, most hits filed as activators. Relaxin receptor 1 (Homo sapiens), Q9HBX9; active = well fitted activation curve with a large enough effect; inconclusive = small, poorly fitted or top-dose-only effect; also: potency is read from the fitted curve at half-maximal effect; % is scaled to controls: 0 for no effect and ±100 for the full control effect; nearly all actives have a fitted effect of over 60% in size
Target sequence (Q9HBX9 whole entry, looked up): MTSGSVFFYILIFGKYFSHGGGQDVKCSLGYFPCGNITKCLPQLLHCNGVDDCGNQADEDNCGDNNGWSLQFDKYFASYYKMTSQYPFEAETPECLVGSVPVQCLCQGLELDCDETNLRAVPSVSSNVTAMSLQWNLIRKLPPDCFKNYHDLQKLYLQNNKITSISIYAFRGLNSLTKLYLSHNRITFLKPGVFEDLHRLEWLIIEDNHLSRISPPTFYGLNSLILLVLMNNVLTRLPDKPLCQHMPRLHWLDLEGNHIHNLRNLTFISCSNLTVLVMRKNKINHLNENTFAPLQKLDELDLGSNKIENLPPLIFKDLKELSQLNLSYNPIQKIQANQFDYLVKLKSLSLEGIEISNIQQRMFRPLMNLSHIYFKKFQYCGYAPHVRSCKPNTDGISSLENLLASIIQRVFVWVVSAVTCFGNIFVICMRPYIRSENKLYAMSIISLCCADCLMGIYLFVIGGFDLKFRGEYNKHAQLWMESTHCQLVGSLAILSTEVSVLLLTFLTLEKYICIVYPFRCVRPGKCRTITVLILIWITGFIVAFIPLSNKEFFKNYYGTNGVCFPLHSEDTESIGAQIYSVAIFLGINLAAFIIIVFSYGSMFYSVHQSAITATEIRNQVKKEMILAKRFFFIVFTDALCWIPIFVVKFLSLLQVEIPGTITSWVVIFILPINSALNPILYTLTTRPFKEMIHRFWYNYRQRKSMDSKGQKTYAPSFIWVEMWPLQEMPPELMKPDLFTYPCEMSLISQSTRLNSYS
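Agonist response is measured as cAMP accumulation in an RXFP1-transfected HEK293T line under PDE4 inhibition. Values are scaled between buffer-only and 29 nM porcine relaxin, and EC50s come from standard Hill equation fits.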
pAkt inh: HTS Assay for Inhibitors of Akt Phophorylation: Primary Screen; Neuro2A IGF-stimulated pAkt S473 HTRF, 20 min; hits give low values; 360,000 tested, 0.32% active; activity change, % for hits at 50 µM; in the data active = activity change below about -80%; inconclusive = mostly about -51% to -80%; also: % is scaled to controls: 0 for no effect and ±100 for the full control effect
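Neuro2A cells (4,500/well, DMEM with 0.5% FBS) were treated with compound at a single 50 µM final concentration, stimulated with 6 nM IGF for 20 min at 37 °C, and lysed. Phospho-Akt Ser473 was read by HTRF as 665/615 ratio ×10^4.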
ClpP mod: qHTS Assay for Activators of ClpP | 340,000 tested, 1.9% active | ATP-dependent Clp protease proteolytic subunit (Bacillus subtilis (strain 168)), P80244 | Potency, µM (doses to about 57.5 µM), inactives show top-dose activity change, negative = active | AID 651965, 2013 | purified B. subtilis ClpP, FRET peptide cleavage, 20 min; active = well fitted falling curve with a large enough effect; inconclusive = small, poorly fitted or top-dose-only effect; inactive = no such curve, though single readings can be large or run the other way; also: potency is read from the fitted curve at half-maximal effect; the source files actives as falling curves though it sought activators and does not explain the sign; nearly all actives have a fitted effect of over 65% in size
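Purified B. subtilis ClpP, 10 microg/mL final in Tris/HCl pH8 with KCl, BSA, glycerol and Tween-20, cleaved an Abz/nitrotyrosine-quenched decapeptide. Fluorescence (ex 320, em 430) was read at 0 and 20 min at room temperature. Delta was normalized to 5.8 microM ADEP and DMSO/no-enzyme controls.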
gsp agonist: qHTS for Agonist of gsp, the Etiologic Mutation Responsible for Fibrous Dysplasia/McCune-Albright Syndrome: qHTS; 340,000 tested, 0.13% active; Potency, µM (doses to about 76.9 µM), inactives show at the highest dose activation (cAMP increase), usual class: activators; AID 624287, 2012; gsp mutant cells, cAMP HTRF, 30 min; active = well fitted activation curve with a large enough effect; inconclusive = small, poorly fitted or top-dose-only effect, or another doubt; inactive = no such curve, though single readings can be large or run the other way; cell line not stated here;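 also: phosphodiesterase inhibitor Ro 20-1724 added with compounds to block cAMP breakdown; potency is read from the fitted curve at half-maximal effect; nearly all actives have a fitted effect of over 60% in size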
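Cells stably selected in G418 were plated at 2000/well, grown 16-24 hr, then given compounds in DMSO with the PDE inhibitor […] (300 uM solution added) for 30 min at 37C; cAMP was read by HTRF.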
RXFP1 antag: qHTS Assay for Antagonists of the Relaxin Receptor RXFP1 | HEK293-RXFP1, relaxin-stimulated cAMP HTRF, 30 min; hits give low values | activity change, negative = inhibition, % at 57.5 µM | 350,000 tested, 0.59% active | AID 1259400, 2018;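 active = activity change of -60% or lower, but not beyond a set lower limit; inconclusive = change between -60% and -40%, or beyond the set limit; inactive = change above -40%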; also: % is scaled to controls: 0 for no effect and ±100 for the full control effect
gsp antagonist: qHTS for Antagonists of gsp, the Etiologic Mutation Responsible for Fibrous Dysplasia/McCune-Albright Syndrome: qHTS | gsp-mutant cells, cAMP HTRF, 30 min | Potency, µM (doses to about 76.9 µM), for the others: at the top dose activity change, negative = inhibition, usual class: inhibitors | 340,000 tested, 0.4% active | AID 624288, 2012; calls by dose curve; cell line not stated here;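 also: intracellular cAMP measured with PDE inhibitor Ro 20-1724 present during compound exposure; potency is read from the fitted curve at half-maximal effect; % is scaled to controls: 0 for no effect and ±100 for the full control effect; nearly all actives have a fitted effect of over 65% in size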
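HTRF cAMP read-out (cAMP-d2 plus anti-cAMP antibody-K in lysis buffer, 30 min RT). Before lysis, cells are exposed to compounds with […] for 30 min at 37C in DPBS containing Ca/Mg, BSA and Tween 20.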
Numbers without * were called inactive; i = inactive; ? = inconclusive; · = no result given; [ ] = another dose, or the depositor's remark. Most compounds without a hit are left out; they make up all but 2.7% or so of the library.

SMILES | RXFP1 ag | pAkt inh | ClpP mod | gsp agonist | RXFP1 antag | gsp antagonist
COc1cc(/C=C2\SC(N3CCC(C)CC3)=NC2=O)ccc1O | 1% | i | 14µM* | -4%[15.4 µM] | -15 | 1%
CC(NCc1ccc(OCc2ccc(Cl)cc2)cc1)C(O)c1ccccc1 (configuration not stated) | 2% | i | · | -3%[15.4 µM] | -100* | 5%
Nc1nn2cc(-c3ccccc3)nc2c2ccccc12 | 5% | i | ? | -26%[15.4 µM] | -27 | -8%
Cc1ccc2[nH]c(-c3cccc(N)c3)cc2c1 | 1% | i | 16µM* | 23% | 3 | -8%
Cn1nc(-c2ccc(Cl)cc2)nc2c(=O)n(C)c(=O)nc1-2 | 4.5µM* | · | -6% | · | · | ·
COC(=O)c1c(-c2ccc(C)cc2)csc1NC(=O)C1CC=CCC1C(=O)O (configuration not stated) | 1% | i | 16µM* | -1% | 3 | ?
CC(CNC(=O)c1ccccc1[N+](=O)[O-])NC(=O)c1ccccc1[N+](=O)[O-] (configuration not stated) | · | i | · | 8%[15.4 µM] | 3 | 12%
Cc1ccccc1NC(=O)CCNS(=O)(=O)c1cccc2nsnc12 | 3% | i | · | -18%[15.4 µM] | -2 | 3%
CCOc1ccccc1C(=O)NCCN1CCC(n2c(=O)[nH]c3ccccc32)CC1 | · | i | 2.8µM* | · | · | ·
Cn1cc(C(=O)NCc2ccc(Cl)cc2)c(=O)c2cc(S(=O)(=O)N3CCOCC3)ccc21 | 11% | i | 2% | -19% | -9 | 10%
COc1ccccc1CC(=O)Nc1ccc(-c2nnc(-c3ccco3)o2)cc1 | 2% | i | ? | -22% | -6 | ?
CCn1ccc(C(=O)Nc2ccccc2Cl)n1 | -1% | i | 0% | -30% | 1 | 50µM*
O=C(NCc1ccccc1F)c1ccc(CN2CC(=O)N3CCCCC3C2=O)cc1 (configuration not stated) | 1% | · | 2% | · | 0 | ·
Cc1ccc(-c2nnc(-c3cccnc3)o2)cc1 | -1% | i | 4% | ? | 19 | -1%
COc1cc(/C=C/c2ccnc3ccccc23)ccc1N(C)C | · | · | 0% | · | · | ·
COc1ccc(C2NC(=O)CCC2[N+](=O)[O-])cc1 (configuration not stated) | -1% | i | 1% | 1%[15.4 µM] | -10 | 3%
Cc1ccccc1CNC(=O)Nc1cccs1 | 1% | i | 1% | 1% | -9 | -1%
CC(=O)N1CCc2cc3nc(C)cc(C)c3cc21 | 3% | i | 25µM* | -22% | -1 | 2%
C=CCn1c(CCn2c3ccccc3c3ccccc32)n[nH]c1=S | 0% | i | -4% | -46% | ? | -2%
O=C(OCCc1cc2ccccc2c(=O)o1)c1ccccc1C(F)(F)F | 1% | i | 0% | -33% | · | -20%
COc1ccc(-c2noc(CSc3nnc(C)n3-c3ccc(C)c(C)c3)n2)c(OC)c1 | -1% | · | -2% | · | -11 | ·
Cc1ccc(-c2nc3cc(NC(=O)c4cc(Br)ccc4Cl)ccc3o2)cc1 | -1% | · | ? | · | -5 | ·
Cc1ccc(C)c(C(=O)CC2(O)C(=O)Nc3ccccc32)c1 (configuration not stated) | 0% | i | 1% | ? | 1 | 2%
CC1(C)CC(=O)c2c(nc3ccccc3c2N)C1 | 6% | ? | 32µM* | 1% | 5 | 10%
O=C(Nc1ccc2c(c1)OCCO2)C(c1ccccc1)n1c(=O)c(-c2ccco2)nc2ccccc21 (configuration not stated) | · | i | -13% | · | · | ·
SMILES | RXFP1 ag | pAkt inh | ClpP mod | gsp agonist | RXFP1 antag | gsp antagonist
CC(=O)N1c2c(cc(Br)cc2S(=O)(=O)NCc2ccc(C)cc2)CC1C (configuration not stated) | 1% | i | · | 12%[15.4 µM] | 7 | 35µM*
COc1ccc(N2C(=O)C3CCCN3C2c2ccc(C)o2)cc1 (configuration not stated) | 3% | i | 0% | -6% | · | 50µM*
CC(C)CN1C(=O)c2ccc(NC(=O)c3cccs3)cc2C1=O | -3% | i | 28µM* | -5% | -14 | 3%
O=C(c1ccc(Cl)cc1)c1cnc(-c2ccccc2)s1 | 3% | i | 20µM* | -1% | 6 | -35%
CC1OC2(C)OC(=N)C1(C#N)C(C#N)(C#N)C2c1ccccc1 (configuration not stated) | 0% | i | 25µM* | 2% | -17 | -14%
O=C(COc1ccccc1)N1CCN(c2nnc(-c3ccccc3)c3ccccc23)CC1 | 3% | i | -4% | -3% | 28 | ?
COc1ccc(-c2nc(CSCC(=O)NCc3ccccc3Cl)c(C)o2)cc1OC | -2% | · | 20µM* | · | -18 | ·
Cc1cc(Br)c2c(c1)/C(=C/C(=O)c1cccs1)C(=O)N2 | 4% | i | · | 34%[15.4 µM] | · | -27%
Cc1noc(C)c1S(=O)(=O)N(CC(=O)NC1CCCC1)c1ccc(C(C)C)cc1 | -2% | · | 0% | 29% | -9 | 1%
Cc1cc(=O)oc2cc(OCC(O)CN3CCN(c4ccccc4)CC3)ccc12 (configuration not stated) | 0% | i | 32µM* | 25% | -7 | 1%
O=C(O)c1ccc(NC(=S)NC(=O)C(c2ccccc2)c2ccccc2)cc1 | 2% | i | 1% | ? | -28 | ?
O=C(O)C(=O)Nc1cccc(-c2nn[nH]n2)c1 | · | · | · | · | 2 | ·
CC(C)[C@H](NC(=O)[C@@H]1Cc2ccccc2CN1C(=O)OC(C)(C)C)C(=O)NC1CCCC1 | 2% | · | 0% | 8% | -103* | ?
COC(=O)CSc1ccc(C#N)c(SCC(=O)OC)c1 | -1% | i | 14µM* | -25% | · | -26%
CC1(C)O[C@@H]2[C@H](O1)[C@@H](COS(=O)(=O)O)O[C@H]2n1cnc2c(N)ncnc21 | 16µM* | · | · | · | · | ·
CCCC(=O)Nc1ccc2oc(=O)ccc2c1 | 3% | i | 25µM* | -4%[15.4 µM] | -6 | 7%
COc1ccc2[nH]c(=O)c(CNc3ccccc3)cc2c1 | 2% | i | 16µM* | -2% | 0 | -6%
CSCCC(NS(=O)(=O)Cc1ccccc1)C(=O)NNc1ccccc1 (configuration not stated) | · | i | -9% | · | · | ·
